Assay outcomes (PubChem)
tim10-1 inh – growth inhibitors of tim10-1 mutant yeast. AID 463190. S. cerevisiae tim10-1 ts strain growth, BacTiter-Glo, 24 h. inhibition, % at 20 µM. actives 2.2% (n = 330,000);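 active = inhibition of at least 40%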;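 also: mutant grown at 25 °C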
B2AR ag – human beta-2 adrenergic receptor agonism by FAP; actives 0.43% (n = 340,000); AID 504454; Am2.2-beta2AR cells, FAP receptor internalization, flow cytometry; response, % (no concentration beside the values); P07550;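 active = response above a set limit, near 3 SD of response in nonfluorescent compounds, cut at about 42% in these data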
Target sequence (P07550 whole entry, looked up): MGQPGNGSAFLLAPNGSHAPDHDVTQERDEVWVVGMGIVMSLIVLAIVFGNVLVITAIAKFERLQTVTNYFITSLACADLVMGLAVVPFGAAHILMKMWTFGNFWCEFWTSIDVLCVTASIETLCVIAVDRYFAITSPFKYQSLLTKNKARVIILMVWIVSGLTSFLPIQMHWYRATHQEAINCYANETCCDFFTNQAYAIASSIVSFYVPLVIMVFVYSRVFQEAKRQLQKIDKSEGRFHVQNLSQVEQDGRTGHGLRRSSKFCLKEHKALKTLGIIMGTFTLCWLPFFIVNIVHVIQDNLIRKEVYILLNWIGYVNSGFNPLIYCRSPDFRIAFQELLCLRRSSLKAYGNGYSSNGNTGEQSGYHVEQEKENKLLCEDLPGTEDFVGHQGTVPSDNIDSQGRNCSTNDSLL
tim23-1 inh – growth inhibitors of tim23-1 mutant yeast; S. cerevisiae tim23-1 growth, BacTiter-Glo luminescence, 24 h; inhibition, % at 20 µM; actives 1.3% (n = 330,000);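 active = growth inhibition of the mutant yeast at or above 50%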;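 also: temperature-sensitive mutant grown at 25 °C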
PfHsp90 set2 – growth inhibition of yeast expressing Plasmodium Hsp90 | S. cerevisiae expressing PfHsp90, BacTiter-Glo ATP, 48 h; yeast lacking PDR1 and PDR3 efflux regulators | inhibition, % at 9.4 µM | actives 0.32% (n = 310,000);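 active = every replicate shows inhibition above about 80%, whatever the replicate mean, limit read from the data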
TIM10 inh – inhibits growth of TIM10 yeast strain. S. cerevisiae TIM10 strain growth, BacTiter-Glo luminescence, 24 h. inhibition, % at 10 µM. actives 1.4% (n = 330,000). AID 463195;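 active = inhibition of 40% or more at the single tested concentration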;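 also: wild-type TIM10 isogenic control strain grown at permissive 25 °C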
tim10-1 confirm – tim10-1 yeast growth inhibition, confirmed | shares compounds with tim10-1 inh | S. cerevisiae tim10-1 ts strain growth, BacTiter-Glo, 24 h | inhibition, % at 20 µM | actives 56% (n = 7,400) | AID 463213;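 active = inhibition of yeast growth at or above a set limit in either of two repeat tests at 20 µM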;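 also: tim10-1 mutant grown at permissive 25 °C to find synthetic lethal compounds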
TIM10 conf – confirmation of TIM10 yeast growth inhibitors; AID 463215; inhibition, % at 10 µM; S. cerevisiae tim10 strain growth, BacTiter-Glo luminescence, 24 h; shares compounds with TIM10 inh; actives 63% (n = 4,600);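 active = inhibition of yeast growth at or above a set limit in either of two replicates at 10 µM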; also: this counterscreen used the strain with wild-type TIM10
Of the large screens only hits and unclear results are named; the others gave an inactive call (follow-up assays come after a bar, where shown). Rows were chosen to be rich in hits. Some 3.8% of all compounds tested hit in one or more screens of this group.

CCc1cccc(C)c1NC(=S)NCc1ccc2[nH]c(C)cc2c1	tim10-1 inh 51, TIM10 inh 48 | tim10-1 confirm inactive | TIM10 conf 37
O=Cc1cccc(OC(=O)c2ccc(Cl)cc2Cl)c1	tim10-1 inh 42, TIM10 inh 45 (no result: B2AR ag, PfHsp90 set2) | tim10-1 confirm inactive | TIM10 conf inactive
O=C1N2CCCc3cccc(c32)C12Nc1ccccc1S2 (stereo unspecified)	none (no result: tim10-1 inh, tim23-1 inh, PfHsp90 set2, TIM10 inh)
Cc1ccc(S(=O)(=O)CCC(=O)OCC(=O)Nc2cc(S(=O)(=O)N3CCOCC3)ccc2Cl)cc1	none (no result: tim10-1 inh, tim23-1 inh, TIM10 inh)
CCOC(=O)C1=C(COC(=O)c2ccc(Cl)cc2[N+](=O)[O-])NC(=O)NC1C (stereo unspecified)	none
Cc1ccc(OCCCOc2cccc3cccnc23)cc1C	none
CCOC(=O)c1cccc(NC(=O)Nc2cc(OC)ccc2OC)c1	tim10-1 inh 40.8, TIM10 inh 40.3 | tim10-1 confirm inactive | TIM10 conf inactive
Cc1ccccc1C(=O)O/N=C(\N)c1cccc([N+](=O)[O-])c1	tim10-1 inh 67.8, TIM10 inh 50.1 | tim10-1 confirm 73.9 | TIM10 conf 48.4
O=C(N1CCN=C1SCc1cccnc1)C12CC3CC(CC(C3)C1)C2	tim10-1 inh 45, TIM10 inh 45 | tim10-1 confirm 40 | TIM10 conf 47
NS(=O)(=O)c1ccc(NC(=O)/C(=C/c2ccncc2)NC(=O)c2ccccc2)cc1	none
CC(=O)N1CCN(c2cc(N3CCCC3)c(F)cc2[N+](=O)[O-])CC1	none (no result: PfHsp90 set2)
CC[C@]12C(=O)N(C)C[C@H]([C@@H]3C(=O)N(Cc4ccccc4)C(=O)[C@@H]31)N2C(=O)c1ccc(Br)cc1	none (no result: tim10-1 inh, tim23-1 inh, TIM10 inh)
Cc1ccc2c(c1)C1CN(C)CCC1N2C(=O)c1cccc(S(=O)(=O)N2CC(C)CC(C)C2)c1 (stereo unspecified)	tim10-1 inh 46.7, TIM10 inh 55.0 | tim10-1 confirm 42.5 | TIM10 conf 38.3
COc1ccc(-c2nc(S(=O)(=O)c3ccccc3)c(NCCCN3CCOCC3)o2)cc1	none (no result: PfHsp90 set2)
Oc1ccc(CN2CCC(Cc3ccccc3)CC2)c2cccnc12	none (no result: B2AR ag, PfHsp90 set2)
O=C(c1cc(-c2ccc3c(c2)OCO3)on1)N1CCN(c2ccccc2)CC1	tim10-1 inh 41.5, TIM10 inh 43.7 (no result: PfHsp90 set2) | tim10-1 confirm 30.8 | TIM10 conf 41.4
N#C/C(=C/c1ccc2c(c1)OCO2)C(=O)NCCc1c[nH]c2ccccc12	tim10-1 inh 63, TIM10 inh 63 | tim10-1 confirm 58 | TIM10 conf 56
CCOC(=O)C1=CN(Cc2cccc(F)c2)S(=O)(=O)N(CC)C1c1ccc(C(F)(F)F)cc1 (stereo unspecified)	none
COc1ccc(-c2cc(C(=O)N3CCN(C(c4ccccc4)c4ccccc4)CC3)no2)cc1	tim10-1 inh 59.2, TIM10 inh 69.3 | tim10-1 confirm 62.6 | TIM10 conf 54.5
Nc1nc(SCc2ccc(Cl)cc2Cl)ns1	none (no result: PfHsp90 set2)
O=C(COc1ccccc1)NC(=S)N1CCc2ccccc21	tim10-1 inh 43, TIM10 inh 41 | tim10-1 confirm inactive | TIM10 conf inactive
COc1ccccc1CNCC(O)(c1ccc(Cl)cc1)c1ccc(Cl)cc1	tim10-1 inh 46, TIM10 inh 52 (no result: PfHsp90 set2) | tim10-1 confirm inactive | TIM10 conf 44
Cn1nc(Cc2cccc3ccccc23)c(C#N)c1N	none
COP(=O)(OC)c1ccc(NCc2cc(O)ccc2O)cc1	none (no result: tim10-1 inh, tim23-1 inh, TIM10 inh)
O=C(Oc1c(CN2CCOCC2)cc(Cl)c2cccnc12)c1cccs1	tim10-1 inh 47, TIM10 inh 42 | tim10-1 confirm 41 | TIM10 conf inactive
CC(=O)c1cnn(-c2ccc(Cl)cc2)c1C	none
CN1CCN(Cn2cc(/C=C/C(=O)c3ccccc3)c3ccccc32)CC1	tim10-1 inh 61.6, TIM10 inh 66.7 | tim10-1 confirm inactive | TIM10 conf 65.2
O=C(c1cc(COc2ccc(F)cc2Cl)on1)N1CCC(OCc2cccnc2)CC1	tim10-1 inh 53, TIM10 inh 52 | tim10-1 confirm 48 | TIM10 conf 52
Cc1ccc(C(=O)O/N=C(\N)Cc2cccc3ccccc23)cc1	tim10-1 inh 48.8, TIM10 inh 41.9 | tim10-1 confirm 51.7 | TIM10 conf 72.9
Cc1ccc2nc(SCC(=O)N3CCCc4ccccc43)nc(=O)n2c1	none (no result: tim10-1 inh, tim23-1 inh, TIM10 inh)
Cc1ccc(CN2CCC(CNC(=O)c3ccc(NC(=O)C4=CSCCO4)cc3)CC2)cc1	none
COc1ccccc1CC(=O)O/N=C(\N)Cc1cccc2ccccc12	tim10-1 inh 67.0, TIM10 inh 55.6 (no result: PfHsp90 set2) | tim10-1 confirm 52.7 | TIM10 conf 61.8
Cc1ccc(OCC(=O)O/N=C(\N)c2ccncc2)c(C)c1	none
CN(C)S(=O)(=O)c1ccc2c(c1)Cc1cc(S(=O)(=O)N(C)C)ccc1-2	none
Cc1ccc(S(=O)(=O)N2CCc3ccccc3C2)cc1	none
O=C1OC(c2ccc(F)cc2)=C/C1=C\c1ccc([N+](=O)[O-])o1	tim10-1 inh 71.3, TIM10 inh 63.8 (no result: B2AR ag, PfHsp90 set2) | tim10-1 confirm 41.0 | TIM10 conf 59.2
CN(C(=O)CC(NC(=O)c1ccccc1Cl)c1ccccc1)c1ccccc1 (stereo unspecified)	none
Cc1ccc(C(=O)N=c2sccn2C)o1	none
Nn1c(SCC(=O)NC2CCCCC2)nnc1-c1ccccc1F	none
O=C(Nc1ccccc1Cl)c1sccc1-c1ccccc1	none
N/C(CCS(=O)(=O)c1ccc(Cl)cc1)=N\OC(=O)c1ccccc1Cl	tim10-1 inh 62, TIM10 inh 51 | tim10-1 confirm 71 | TIM10 conf 50
O=C(c1ccc([N+](=O)[O-])s1)N1CCCc2ccccc21	tim10-1 inh 54.0, TIM10 inh 40.2 | tim10-1 confirm 48.6 | TIM10 conf 50.6
CCOP(=O)(OCC)/C(=N/OC(=O)c1ccc(Cl)cc1Cl)C(N)=O	none
COc1ccc(OCC(=O)Nc2nc3c(s2)CCCC3)cc1	none
Cn1c(Cl)cnc1C1CC(=O)c2cc(Cl)ccc2O1 (stereo unspecified)	tim10-1 inh 66, TIM10 inh 72 | tim10-1 confirm 58 | TIM10 conf inactive
COc1ccc(S(=O)(=O)N2CCCC2CNC(=O)C(=O)NCc2ccccc2Cl)cc1 (stereo unspecified)	none
